According to ChEMBL document CHEMBL1961873, “Compounds: GSK PKIS; Assays: Nanosyn kinase panel” (2012):

Each compound was assayed against T1, Serine/threonine-protein kinase 3 (Homo sapiens) (UniProt Q13188). Settings: at 1 µM.
T1 sequence (whole entry): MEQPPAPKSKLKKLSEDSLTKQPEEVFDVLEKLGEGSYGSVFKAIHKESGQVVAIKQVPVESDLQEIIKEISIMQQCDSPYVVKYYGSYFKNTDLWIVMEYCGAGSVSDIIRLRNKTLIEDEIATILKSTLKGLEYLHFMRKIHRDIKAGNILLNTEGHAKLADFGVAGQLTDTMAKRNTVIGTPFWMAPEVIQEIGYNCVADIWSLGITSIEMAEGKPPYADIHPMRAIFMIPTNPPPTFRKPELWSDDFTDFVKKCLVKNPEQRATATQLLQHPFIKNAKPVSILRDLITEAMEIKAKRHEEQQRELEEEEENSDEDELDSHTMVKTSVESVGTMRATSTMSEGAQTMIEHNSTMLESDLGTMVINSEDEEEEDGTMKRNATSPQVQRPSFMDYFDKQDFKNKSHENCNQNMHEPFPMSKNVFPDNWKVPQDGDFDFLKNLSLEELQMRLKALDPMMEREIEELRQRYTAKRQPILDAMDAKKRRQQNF

Question: For COc1cccc(/C=N/Nc2ncnc3c2cnn3-c2cccc(OC)c2)c1, which inhibition is on record?
Answer: 3.95%

Question: For COc1ccc2ncn(-c3cc(O[C@H](C)c4ccccc4Cl)c(C(N)=O)s3)c2c1, which inhibition is on record?
Answer: 13.2%

Question: Which inhibition does the source give for O=C(Nc1n[nH]c2cc(-c3cc(F)ccc3F)ccc12)C1CC1 here?
Answer: 3.81%

Question: Which inhibition does the source give for COc1ccc(-c2ccc3c(NC(=O)C4CC4)n[nH]c3n2)cc1 here?
Answer: 5.21%

Question: For Clc1ccc(CNc2nccc(-c3cnn4ncccc34)n2)cc1, which inhibition is on record?
Answer: 3.57%

Question: How did the inhibition turn out when CN(C)CCOc1ccc(-c2cc(-c3ccc4c(c3)CCC4=NO)c(-c3ccncc3)o2)cc1 was run?
Answer: 1.19%

Question: COc1cc(N2CCN(C(C)C)CC2)ccc1Nc1nc(Nc2ccc(F)cc2C(=O)NC[C@@H](O)CO)c2cc[nH]c2n1 was tested. Which inhibition did it give?
Answer: 7.9%

Question: How did the inhibition turn out when Cc1ccc(C(=O)NC(C)C)cc1-c1ccc(C(=O)NCC2CC2)cc1 was run?
Answer: -4.98%

Question: Which inhibition does the source give for O=C(Nc1ccc(Oc2ccc3[nH]c(NC(=O)c4ccccc4)nc3c2)cc1)Nc1cc(C(F)(F)F)ccc1F here?
Answer: 8.42%

Question: Which inhibition does the source give for Cc1ccc(C(=O)NC2CCC2)cc1-c1ccc(C(=O)NCC2CC2)cc1 here?
Answer: 1.53%

Question: O=C1Nc2ccc(I)cc2C1=Cc1cc(Br)c(O)c(Br)c1 was tested. Which inhibition did it give?
Answer: 19.5%

Question: With COc1cc(C)c(N(C)C(=O)CN(C)C)cc1Nc1nc(Nc2cccc(F)c2C(N)=O)c2cc[nH]c2n1 as the compound, how does the inhibition read?
Answer: 4.32%

Question: How did the inhibition turn out when NS(=O)(=O)c1ccc(N/N=C2\C(=O)Nc3ccc(-c4cnco4)cc32)cc1 was run?
Answer: 73.2%

Question: How did the inhibition turn out when CS(=O)(=O)CCNCc1ccc(-c2ccc3ncnc(Nc4ccc(OCc5ccccc5)c(Br)c4)c3c2)o1 was run?
Answer: 5.08%

Question: For COc1cccc(-n2cnc3c(N/N=C/c4ccncc4)ncnc32)c1, which inhibition is on record?
Answer: 7.42%

Question: Which inhibition does the source give for Cc1ccc(NC(=O)c2ccoc2)cc1-c1ccc(C(=O)NCC2CC2)cc1 here?
Answer: 4.5%

Question: With COc1ccc2cc(-c3c(-c4ccncc4)nc(-c4ccc([S+](C)[O-])cc4C)n3C)ccc2c1 (stereo not drawn) as the compound, how does the inhibition read?
Answer: 17.3%

Question: Which inhibition does the source give for CCS(=O)(=O)c1ccc(OC)c(Nc2ncc(-c3cccc(-c4ccccc4F)c3)o2)c1 here?
Answer: -0.3%

Question: How did the inhibition turn out when Fc1ccc(-c2ncn(C3CCNCC3)c2-c2ccnc(Oc3ccc(F)c(F)c3)n2)cc1 was run?
Answer: 9.55%

Question: COc1ccc2cc(-c3c(-c4ccncc4)nc(-c4ccc(S(C)(=O)=O)cc4C)n3C)ccc2c1 was tested. Which inhibition did it give?
Answer: 12.6%

Question: Which inhibition does the source give for O=C1NC(=O)C(c2cccc(Cl)c2)=C1Nc1ccc(Cl)c(C(=O)O)c1 here?
Answer: 9.28%

Question: Which inhibition does the source give for CN(C)c1ccc2c(c1)/C(=C/Nc1ccc(S(N)(=O)=O)cc1)C(=O)N2 here?
Answer: 68%

Question: With CN(c1ccc(NC(=O)Nc2c(Cl)cccc2Cl)cc1)c1ccnc(Nc2cccc(CS(C)(=O)=O)c2)n1 as the compound, how does the inhibition read?
Answer: 11.5%

Question: With COc1ccc(C2=C(N3CCc4ccccc43)C(=O)NC2=O)cc1 as the compound, how does the inhibition read?
Answer: 6.17%

Question: NS(=O)(=O)c1ccc(Nc2cc(-c3ccc(O)c(F)c3)n[nH]2)cc1 was tested. Which inhibition did it give?
Answer: 9.64%

Question: COc1cc2ncn(-c3cc(OCCc4ccccc4)c(C(N)=O)s3)c2cc1OC was tested. Which inhibition did it give?
Answer: 11%

Question: CN1CCN(CCCNc2nc3ccc(Oc4ccc(NC(=O)Nc5cc(C(F)(F)F)ccc5F)cc4)cc3[nH]2)CC1 was tested. Which inhibition did it give?
Answer: 3.55%

Question: How did the inhibition turn out when CCc1ccc(Oc2nccc(-c3c(-c4ccc(F)cc4)ncn3C3CCNCC3)n2)cc1 was run?
Answer: 5.88%

Question: For CCS(=O)(=O)c1ccc(OC)c(Nc2ncc(-c3ccccc3Cl)o2)c1, which inhibition is on record?
Answer: 2.6%

Question: For c1ccc(-c2n[nH]cc2-c2ccnc(-c3ccc(OCCN4CCOCC4)cc3)c2)nc1, which inhibition is on record?
Answer: 0.12%

Question: How did the inhibition turn out when COc1cc(Nc2ncc3c(C)nc(-c4cccc(Oc5ccccc5)c4)n3n2)cc(OC)c1OC was run?
Answer: 4.82%

Question: Which inhibition does the source give for CNC(=O)c1cncc(/C=C/c2c(C)cccc2C)c1 here?
Answer: 2.73%

Question: For COc1cc(Nc2ncc3c(C)nc(-c4cccc(C(F)(F)F)c4)n3n2)cc(OC)c1OC, which inhibition is on record?
Answer: 13.2%

Question: CCN(CC)Cc1ccc(Nc2nccc(-c3cnn4ncccc34)n2)cc1 was tested. Which inhibition did it give?
Answer: 9.79%

What follows are compounds tested against Serine/threonine-protein kinase 26 (Homo sapiens) (UniProt Q9P289). Settings: at 0.1 µM.
Serine/threonine-protein kinase 26 (Homo sapiens), sequence (Q9P289 2-416 limits assumed): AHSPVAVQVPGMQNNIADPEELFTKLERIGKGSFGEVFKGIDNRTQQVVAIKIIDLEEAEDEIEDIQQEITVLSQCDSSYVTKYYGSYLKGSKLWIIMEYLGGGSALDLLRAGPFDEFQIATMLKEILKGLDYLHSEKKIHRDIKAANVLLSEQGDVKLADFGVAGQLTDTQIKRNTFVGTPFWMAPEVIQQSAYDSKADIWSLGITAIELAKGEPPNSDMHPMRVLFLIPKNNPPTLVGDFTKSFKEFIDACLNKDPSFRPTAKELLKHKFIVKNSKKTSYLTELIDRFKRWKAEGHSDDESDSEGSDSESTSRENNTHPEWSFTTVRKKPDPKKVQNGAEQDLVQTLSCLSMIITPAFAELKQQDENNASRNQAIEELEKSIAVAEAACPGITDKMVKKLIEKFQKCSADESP

Question: With COc1cccc(/C=N/Nc2ncnc3c2cnn3-c2cccc(OC)c2)c1 as the compound, how does the inhibition read?
Answer: -3.41%

Question: Which inhibition does the source give for COc1ccc2ncn(-c3cc(O[C@H](C)c4ccccc4Cl)c(C(N)=O)s3)c2c1 here?
Answer: -2.67%

Question: For O=C(Nc1n[nH]c2cc(-c3cc(F)ccc3F)ccc12)C1CC1, which inhibition is on record?
Answer: -1.29%

Question: Which inhibition does the source give for COc1ccc(-c2ccc3c(NC(=O)C4CC4)n[nH]c3n2)cc1 here?
Answer: -1.38%

Question: Which inhibition does the source give for Clc1ccc(CNc2nccc(-c3cnn4ncccc34)n2)cc1 here?
Answer: -0.31%

Question: For CN(C)CCOc1ccc(-c2cc(-c3ccc4c(c3)CCC4=NO)c(-c3ccncc3)o2)cc1, which inhibition is on record?
Answer: 0.59%

Question: How did the inhibition turn out when COc1cc(N2CCN(C(C)C)CC2)ccc1Nc1nc(Nc2ccc(F)cc2C(=O)NC[C@@H](O)CO)c2cc[nH]c2n1 was run?
Answer: -1.23%

Question: Which inhibition does the source give for Cc1ccc(C(=O)NC(C)C)cc1-c1ccc(C(=O)NCC2CC2)cc1 here?
Answer: 2.16%

Question: For O=C(Nc1ccc(Oc2ccc3[nH]c(NC(=O)c4ccccc4)nc3c2)cc1)Nc1cc(C(F)(F)F)ccc1F, which inhibition is on record?
Answer: 0.36%

Question: For Cc1ccc(C(=O)NC2CCC2)cc1-c1ccc(C(=O)NCC2CC2)cc1, which inhibition is on record?
Answer: -3.48%

Question: Which inhibition does the source give for O=C1Nc2ccc(I)cc2C1=Cc1cc(Br)c(O)c(Br)c1 here?
Answer: 0.13%

Question: How did the inhibition turn out when COc1cc(C)c(N(C)C(=O)CN(C)C)cc1Nc1nc(Nc2cccc(F)c2C(N)=O)c2cc[nH]c2n1 was run?
Answer: -0.43%

Question: NS(=O)(=O)c1ccc(N/N=C2\C(=O)Nc3ccc(-c4cnco4)cc32)cc1 was tested. Which inhibition did it give?
Answer: 0.61%

Question: CS(=O)(=O)CCNCc1ccc(-c2ccc3ncnc(Nc4ccc(OCc5ccccc5)c(Br)c4)c3c2)o1 was tested. Which inhibition did it give?
Answer: -0.82%

Question: COc1cccc(-n2cnc3c(N/N=C/c4ccncc4)ncnc32)c1 was tested. Which inhibition did it give?
Answer: 0.98%

Question: With Cc1ccc(NC(=O)c2ccoc2)cc1-c1ccc(C(=O)NCC2CC2)cc1 as the compound, how does the inhibition read?
Answer: -1.09%

Question: COc1ccc2cc(-c3c(-c4ccncc4)nc(-c4ccc([S+](C)[O-])cc4C)n3C)ccc2c1 (stereo not drawn) was tested. Which inhibition did it give?
Answer: 0.68%

Question: Which inhibition does the source give for CCS(=O)(=O)c1ccc(OC)c(Nc2ncc(-c3cccc(-c4ccccc4F)c3)o2)c1 here?
Answer: 0.48%

Question: With Fc1ccc(-c2ncn(C3CCNCC3)c2-c2ccnc(Oc3ccc(F)c(F)c3)n2)cc1 as the compound, how does the inhibition read?
Answer: 1.93%

Question: With COc1ccc2cc(-c3c(-c4ccncc4)nc(-c4ccc(S(C)(=O)=O)cc4C)n3C)ccc2c1 as the compound, how does the inhibition read?
Answer: -0.63%

Question: For O=C1NC(=O)C(c2cccc(Cl)c2)=C1Nc1ccc(Cl)c(C(=O)O)c1, which inhibition is on record?
Answer: 0.55%

Question: For CN(C)c1ccc2c(c1)/C(=C/Nc1ccc(S(N)(=O)=O)cc1)C(=O)N2, which inhibition is on record?
Answer: 0.49%

Question: CN(c1ccc(NC(=O)Nc2c(Cl)cccc2Cl)cc1)c1ccnc(Nc2cccc(CS(C)(=O)=O)c2)n1 was tested. Which inhibition did it give?
Answer: 0.39%

Question: How did the inhibition turn out when COc1ccc(C2=C(N3CCc4ccccc43)C(=O)NC2=O)cc1 was run?
Answer: -0.57%

Question: NS(=O)(=O)c1ccc(Nc2cc(-c3ccc(O)c(F)c3)n[nH]2)cc1 was tested. Which inhibition did it give?
Answer: 0.95%

Question: COc1cc2ncn(-c3cc(OCCc4ccccc4)c(C(N)=O)s3)c2cc1OC was tested. Which inhibition did it give?
Answer: -1.7%

Question: CN1CCN(CCCNc2nc3ccc(Oc4ccc(NC(=O)Nc5cc(C(F)(F)F)ccc5F)cc4)cc3[nH]2)CC1 was tested. Which inhibition did it give?
Answer: 1.41%

Question: CCc1ccc(Oc2nccc(-c3c(-c4ccc(F)cc4)ncn3C3CCNCC3)n2)cc1 was tested. Which inhibition did it give?
Answer: 0.4%

Question: With CCS(=O)(=O)c1ccc(OC)c(Nc2ncc(-c3ccccc3Cl)o2)c1 as the compound, how does the inhibition read?
Answer: 1.19%

Question: With c1ccc(-c2n[nH]cc2-c2ccnc(-c3ccc(OCCN4CCOCC4)cc3)c2)nc1 as the compound, how does the inhibition read?
Answer: 5.82%

Question: For COc1cc(Nc2ncc3c(C)nc(-c4cccc(Oc5ccccc5)c4)n3n2)cc(OC)c1OC, which inhibition is on record?
Answer: -0.33%

Question: With CNC(=O)c1cncc(/C=C/c2c(C)cccc2C)c1 as the compound, how does the inhibition read?
Answer: 0.91%

Question: Which inhibition does the source give for COc1cc(Nc2ncc3c(C)nc(-c4cccc(C(F)(F)F)c4)n3n2)cc(OC)c1OC here?
Answer: 0.97%

Question: CCN(CC)Cc1ccc(Nc2nccc(-c3cnn4ncccc34)n2)cc1 was tested. Which inhibition did it give?
Answer: -1.89%
